p53 reactivation = qHTS assay for re-activators of p53 using a Luc reporter; AID 504706, 2011; H1299 p53-A138V BP100-luciferase reporter, luminescence, 24 h; 0.063% of 320,000 active; Potency, µM (series often up to 92.2 µM), without a hit: at the top dose activity change, positive = activation, most hits filed as activators; also: potency is read from the fitted curve at half-maximal effect; % of control where 0% means no effect; nearly all actives have a fitted effect of over 45% in size
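p53-null H1299 cells stably carrying temperature-sensitive p53-A138V and a BP100-luciferase reporter were pinned with compounds (4-point, 1:5 series) and held 24 hrs at 37 deg C. Luminescence was read 10 min after detection reagent.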
VP16 counter = VP16 counterscreen qHTS for inhibitors of ROR gamma transcriptional activity. Drosophila S2 Gal4-VP16 UAS-luciferase, luminescence, 20 h. Potency, µM (series often up to 53.6 µM), for the others: at the top dose activity, negative = inhibition, usual class: inhibitors. 3.5% of 310,000 active;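 also: Gal4-VP16 expression switched on by copper sulfate through the metallothionein promoter; potency is read from the fitted curve at half-maximal effect; % is scaled to controls: 0 for no effect and ±100 for the full control effect; nearly all actives have a fitted effect of over 50% in size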
Six1-Eya2 blk = qHTS Assay for Inhibitors of the Six1/Eya2 Interaction. Homeobox protein SIX1 (Homo sapiens) + Protein phosphatase EYA2 (Homo sapiens), …. AlphaScreen GST-Six1/His-Eya2 binding, biochemical; active compounds read low. activity change, % (no concentration beside the values). 0.56% of 360,000 active. AID 651725, 2012; in the data active = activity change below about -65%; inconclusive = mostly about -30% to -63%; also: % is scaled to controls: 0 for no effect and ±100 for the full control effect
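AlphaScreen with GST-Six1 and His-Eya2 (5X mix: 250 nM and 500 nM), glutathione donor and nickel acceptor beads; buffer 50 mM Tris pH 8.0, 300 mM NaCl, 1 mM TCEP; 1 h at 37 C in the dark.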
RORgamma inh = qHTS for inhibitors of ROR gamma transcriptional activity. Nuclear receptor ROR-gamma (Mus musculus), P51450. Drosophila S2 Gal4-RORgamma UAS-luciferase reporter, 20 h. Potency, µM (highest dose often 53.6 µM), for the others: at the highest dose activity change, negative = inhibition, most hits filed as inhibitors. 5.4% of 310,000 active; also: potency is read from the fitted curve at half-maximal effect; % is scaled to controls: 0 for no effect and ±100 for the full control effect; nearly all actives have a fitted effect of over 60% in size
Target sequence (P51450 whole entry, looked up, the tested form may be a part): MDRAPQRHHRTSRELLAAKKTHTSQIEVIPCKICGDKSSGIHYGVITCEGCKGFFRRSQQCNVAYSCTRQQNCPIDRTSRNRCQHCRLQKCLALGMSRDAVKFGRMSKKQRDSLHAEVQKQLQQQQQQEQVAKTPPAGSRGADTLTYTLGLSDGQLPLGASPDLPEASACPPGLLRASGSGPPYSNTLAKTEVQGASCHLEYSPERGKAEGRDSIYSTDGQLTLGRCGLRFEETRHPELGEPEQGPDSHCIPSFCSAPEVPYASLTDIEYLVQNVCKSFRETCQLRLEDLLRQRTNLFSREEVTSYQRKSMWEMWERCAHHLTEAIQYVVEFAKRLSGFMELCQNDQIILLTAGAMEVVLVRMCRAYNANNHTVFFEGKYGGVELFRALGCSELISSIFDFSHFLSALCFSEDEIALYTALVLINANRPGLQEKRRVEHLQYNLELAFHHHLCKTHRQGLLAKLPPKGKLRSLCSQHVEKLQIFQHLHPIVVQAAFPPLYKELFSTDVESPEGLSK
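Stable Schneider cell line, Gal4 DNA-binding domain fused to ROR gamma, UAS-luciferase. Cmpd 1 hr RT → CuSO4 700 uM final → 20 hr RT → luciferase reagent 10 min → luminescence.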
CtBP-E1A inh = qHTS Assay for Inhibitors of the CtBP/E1A Interaction | CtBP / adenovirus E1A interaction (AlphaScreen) | AlphaScreen GST-E1A/His-CtBP binding, 1536-well; active compounds read low | activity change, % (concentration not given with the values) | 0.49% of 340,000 active | AID 651724, 2012; in the data active = activity change below about -65%; inconclusive = mostly about -30% to -63%; also: % is scaled to controls: 0 for no effect and ±100 for the full control effect
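AlphaScreen with 125 nM GST-E1A and 125 nM His-CtBP (5X stocks) in Tris pH 8.0, 300 mM NaCl, BSA, Tween 20, TCEP. Compounds preincubated 2 h at 37 deg C, then glutathione donor/nickel acceptor beads added for 1 h at 37 deg C in dark.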
Starred values were filed as active, the others as inactive; u = inconclusive; x = not tested or not shown; ! = a repeat was not active; [ ] = dose if it differs, or a comment. A selection: hits, their analogues and other compounds. The true share with any hit is near 5.4%. Unless noted, calls follow the shape of the dose curve; as a rule, active = well fitted curve in the direction sought with a large enough effect; inconclusive = small, poorly fitted or top-dose-only effect, or another doubt; inactive = no such curve, though single readings can be large; an effect the other way counts as inactive or inconclusive.

SMILES	p53 reactivation	VP16 counter	Six1-Eya2 blk	RORgamma inh	CtBP-E1A inh
[CH3][Hg][Cl]	x	0.71µM*	x	0.89µM*	x
c1ccc(N=Nc2ccccc2)cc1	x	3%	x	31%	x
COc1ccc(C(=O)C2CCCN(Cc3cccc(C)n3)C2)c(OC)c1 (stereo unspecified)	-3%	-22%	-5	u	6
CC(=O)Oc1c2c(c(CC=C(C)C)c3c1C(=O)C1=CC4CC5C(C)(C)OC(C/C=C(\C)C(=O)O)(C4=O)[C@]15O3)OC(C)(CCC=C(C)C)C=C2 (stereo partly specified)	x	u	x	3.5µM*	x
CCOP(=O)(OCC)C(Nc1cccc(C(F)(F)F)c1)c1ccc(Br)cc1 (stereo unspecified)	-5%	-23%	x	u	x
C(CCOCC1CO1)COCC1CO1 (stereo unspecified)	x	-4%	x	3%	x
CCCCn1c(=O)c(C(=O)NCc2ccccc2Cl)c(O)c2ccccc21	14%	1%	7	16µM*	x
O=C(N/N=C/c1c(O)n(Cc2ccccc2)c(=O)[nH]c1=O)c1ccncc1	3%	-19%	-72*	-39%	u
Cc1cccc(N2C(=O)NC(=O)/C(=C/c3ccc([N+](=O)[O-])o3)C2=O)c1	-4%	u	u	4%	-22
Cc1cc(O)c2c3c(c(=O)oc2c1)CCC(C)C3 (stereo unspecified)	x	20µM*	5	u	-10
COc1cccc(OC)c1CN1CCCC(C(=O)c2cccc(Cl)c2)C1 (stereo unspecified)	x	11%	-5	-11%	0
O=C(CN1CCOCC1)Nc1ccc(Br)cc1C(=O)c1ccccc1	7%	-6%	-4	36%	-20
CCOP(=S)(OCC)Oc1cc(C)nc(N(CC)CC)n1	x	0%	x	0%	x
C[C@H]1O[C@@H](O[C@H]2[C@@H](O)C[C@H](O[C@H]3[C@@H](O)C[C@H](O[C@H]4CC[C@]5(C)C6CC[C@]7(C)[C@@H](C8=CC(=O)OC8)CC[C@]7(O)C6CC[C@@H]5C4)O[C@@H]3C)O[C@@H]2C)C[C@H](O)[C@@H]1O (stereo partly specified)	x	-12%	x	2.5µM*	x
CCOc1cncc(/C=C/CCNC)c1	x	-6%	x	4%	x
C=C(Cl)CCl	x	7%	x	6%	x
COc1ccc(C2CC(c3c(O)n(CCc4ccccc4)c(=O)[nH]c3=O)=NN2)cc1OC (stereo unspecified)	0%	2%	-68*	-19%	-26
CCCCn1c(=O)c(C(=O)NCc2ccccc2)c(O)c2ccccc21	3%	u	14	u	x
CNC(C)[C@@H](O)c1ccc(O)cc1 (stereo partly specified)	x	-13%	x	15%	x
C[C@@H](NC(=O)[C@@H](N)Cc1ccc(O)cc1)C(=O)NCC(=O)N(C)[C@@H](Cc1ccccc1)C(=O)NCCO	x	-2%	x	1%	x
OCCBr	x	-3%	x	4%	x
COc1cccc(Oc2c(C)oc3cc(OC(=O)N(C)C)ccc3c2=O)c1	-3%	0%	-7	15%	-13
O=C(O)c1ccc(-c2ccc3cc(C45CC6CC(CC(C6)C4)C5)c(O)cc3c2)cc1	x	11µM*	x	u	x
O=[N+]([O-])c1ccc(N2CCCC2)c2ncccc12	-2%	-7%[10 µM]	-6	-2%	-22
CNc1ccc2oc(C[C@H]3O[C@@]4(CC[C@H]3C)O[C@H]([C@H](C)C(=O)c3ccc[nH]3)[C@H](C)C[C@H]4C)nc2c1C(=O)O	1%	1.3µM*	-8	-9%	-13
SMILES	p53 reactivation	VP16 counter	Six1-Eya2 blk	RORgamma inh	CtBP-E1A inh
O=C(c1cc2ccccn2n1)N1CCN(Cc2ccccc2)CC1	u	12%	7	u	-1
O=C(Cn1c(=S)[nH]c2ccccc2c1=O)N1CCC2(CC1)OCCO2	-1%	-4%	0	-11%	-2
CCN1C[C@@]2(OC(=O)c3ccccc3NC(C)=O)CCC(OC)[C@@]34C5CC6C(OC)C[C@@](O)(C(CC23)[C@@H]14)C5(O)C6OC (stereo partly specified)	x	-23%	x	-17%	x
Cl/C=C\Cl	x	-1%	x	-1%	x
Nc1c2c(nc3sc4c(c13)CCCC4)CCCCC2	u	7%	5	21%	-3
O=[N+]([O-])c1ccccc1-c1ccccc1	x	-21%	x	10%	x
CN(C)C(=O)Oc1c(Cl)cc(Cl)c2cccnc12	-3%	10%	10	15%	-5
Cc1cccc(N=Nc2ccc(N(C)C)cc2)c1	u	13µM*	-72*	7.9µM*	u
O=c1[nH]c(O)c(N=Nc2cc([N+](=O)[O-])ccc2O)c(=O)[nH]1	3%	-4%	-78*	-16%	u
C/C(=C\c1ccc(N(C)C)cc1)[N+](=O)[O-]	-14%	22µM*	-2	7.1µM*	3
O=[N+]([O-])c1ccc(O)c([N+](=O)[O-])c1	x	22µM*	2	u	2
CC[C@@]1(O)C(=O)OCc2c1cc1n(c2=O)Cc2cc3c(N)cccc3nc2-1	3%	0.35µM*	-1	0.02µM*	0
CCOc1ccc(-c2nc3ccc(-c4nc5ccc(N6CCN(C)CC6)cc5[nH]4)cc3[nH]2)cc1	x	u	x	2.2µM*	x
Cc1ccc(N2C(=O)NC(=O)/C(=C\C=C\c3ccco3)C2=O)cc1C	-19%	7.1µM*	-15	13µM*	11
CCCCCCCSc1cc(OC)c(CCN(C)C)cc1OC	-8%	u	u	u	-5
O=C(Oc1cccc2cccnc12)c1ccccc1	x	u	x	1.4µM*	x
Cc1sc2c(c1C)C(c1ccc(C(C)(C)C)cc1)=NCC(=O)N2CC(=O)Nc1nccs1	1%	u	-9	11µM*	-5
C=Cn1ccnc1P(=S)(c1nccn1C=C)c1nccn1C=C	-8%	9%	u	-38%	-91*
CN1C(=O)NC(=O)/C(=C\C=C\c2ccccc2[N+](=O)[O-])C1=O	-9%	u	-3	10µM*	-18
COC(=O)C(O)(c1ccc(NC(=S)NC(=O)c2ccccc2)cc1)C(F)(F)F (stereo unspecified)	15%	u	0	10µM*	-14
CCCCC/C=C\C/C=C\C/C=C\C/C=C\CCCC(=O)N(Cc1ccc(O)c(Cl)c1)Cc1ccc(O)c(Cl)c1	x	10%	x	3%	x
COc1ccc(CCn2c(O)c(C=NCc3cccnc3)c(=O)[nH]c2=O)cc1OC	5%	10%	-1	21%	3
COc1cc2c(cc1OC)C(C)NCC2 (stereo unspecified)	3%	5%	6	1%	3

Screens from PubChem BioAssay.
